Our source for the composite z-score and z-score values is PubChem BioAssay.

Assay [1] has as its system Wnt5a (protein binding on small-molecule microarray). Briefly: small molecules binding Wnt5a protein – biophysical, small-molecule microarray, 635/667 nm fluorescence, primary screen (AID 1142).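 Further: fluorescence read at 667 nm with signal to noise per printed feature.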 As to conditions: 635 nm fluorescence, higher = more signal.
Assay [2] can be described thus: ATP-based viability of Huh7 replicon cells – cell-based, CellTiter-Glo luminescence, basal, 48 h, cytotoxicity control for HCV replication inhibitor project, primary screen (AID 1143).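 Further: Huh7 hepatoma cells carrying a hepatitis C replication reporter with no stimulus; test concentration not given here.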 Conditions: higher = more signal, called active from +8 up or from −8 down. On the technique in general: A replicon is a self-replicating genome or part of one, used to study replication in cells.

Assay [3] in a line: Pseudomonas biofilm growth suppression – PAO1 strain, BacTiter-Glo luminescence, LB-PBS, primary screen (AID 1144). As to conditions: P. aeruginosa PAO1 biofilm, 12 h, higher = more signal.
The nature of assay [4]: basal CRE-LacZ reporter activity in PC12 – cell-based, unstimulated, primary screen (AID 1145). Conditions: no forskolin, luminescence, 4.5 h, higher = more signal, called active from +8 up or from −8 down.
Assay [5] can be described thus: forskolin-driven CRE-LacZ activity in PC12 – cell-based, CRE-LacZ reporter, forskolin-stimulated, primary screen (AID 1146).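 Further: PC12 cells with 6xCRE LacZ reporter stimulated by forskolin 10 µM; beta-galactosidase reporter signal reflecting CREB driven transcription.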 Conditions: luminescence, 4.5 h, higher = more signal, called active from +8 up or from −8 down.
In assay [6] the target is Streptavidin (Streptomyces avidinii) (UniProt P22629). Briefly: compounds binding control protein streptavidin – biophysical, small-molecule microarray, 635/667 nm fluorescence, artefact control for SMM compound annotation, primary screen (AID 1147).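 Further: signal reflects streptavidin binding to arrayed compounds as a control protein.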 Conditions: higher = more signal.
Sequence of Streptavidin (Streptomyces avidinii) (P22629 whole entry, looked up): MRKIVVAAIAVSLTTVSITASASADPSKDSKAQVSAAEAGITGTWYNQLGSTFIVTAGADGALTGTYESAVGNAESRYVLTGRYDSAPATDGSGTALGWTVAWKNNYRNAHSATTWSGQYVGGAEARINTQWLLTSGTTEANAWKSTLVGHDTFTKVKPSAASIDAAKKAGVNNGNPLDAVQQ
A short description of assay [7]: probe aInhba binding on compound microarray – biochemical, small-molecule microarray, 635/667 nm fluorescence, primary screen (AID 1148).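 Further: score merges 667nm spot fluorescence with signal-to-noise for antibody binding to printed compounds.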 As to conditions: higher = more signal.
Assay [8] deals with Torsin-1A (Homo sapiens) (UniProt O14656). The assay is described as follows: TOR1A wild-type binding on microarray – cell lysate, small-molecule microarray, lysate, 635/667 nm, primary screen (AID 1149). As to conditions: COS7 hTOR1A-WT lysate, 635 nm fluorescence, higher = more signal.
Sequence of Torsin-1A (Homo sapiens) (O14656 whole entry, looked up): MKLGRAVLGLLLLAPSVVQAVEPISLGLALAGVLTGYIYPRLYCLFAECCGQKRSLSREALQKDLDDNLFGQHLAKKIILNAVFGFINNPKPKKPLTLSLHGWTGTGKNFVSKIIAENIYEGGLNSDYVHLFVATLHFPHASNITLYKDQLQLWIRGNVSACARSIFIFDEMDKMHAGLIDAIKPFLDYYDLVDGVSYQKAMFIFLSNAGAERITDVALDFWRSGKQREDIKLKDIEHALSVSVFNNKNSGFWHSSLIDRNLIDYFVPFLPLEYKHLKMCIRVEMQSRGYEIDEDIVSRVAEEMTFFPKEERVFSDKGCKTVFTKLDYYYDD
The target is the same in assay [9]. Briefly: torsin A mutant lysate binding on microarrays – cell lysate, small-molecule microarray, COS7 lysate, 635/667 nm fluorescence, primary screen (AID 1150).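 Further: score pools 667 nm emission and signal to noise measuring lysate protein binding.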 Conditions: COS7 hTOR1A mutant lysate, 635 nm fluorescence, higher = more signal.
For assay [10], the system named is Sonic hedgehog protein (Shh). The assay is described as follows: Sonic hedgehog microarray binding compounds – biochemical, small-molecule microarray, 635/667 nm fluorescence, primary screen (AID 1151).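 Further: Shh protein binding to compounds spotted on small-molecule microarray slides; score combines spot fluorescence intensity with signal-to-noise across triplicate slides.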 Conditions: 635 nm fluorescence, higher = more signal.

The source made the active and inactive calls. Unless noted, how the calls were made is not given here.

As for `CN(C)CCCC[C@@H]1NC(=O)[C@@H]2C[C@H](C(=O)NCCCCCN)[C@H](c3ccc(O)cc3)N2C1=O`, the composite z-score in assay [1] was -0.286; in assay [6], 1.26; in assay [7] it was -0.0639; with Torsin-1A (Homo sapiens) [8] it was 0.424; in the assay with Torsin-1A (Homo sapiens) [9] it was 0.901; in [10] it was -0.631. For the same compound, the z-score in [2] was 0.202 (inactive); in assay [3] it was -0.504 (inactive); in assay [4], 0.549 (inactive); in [5], 0.304 (inactive).

In the case of `CCN(CC)c1ccc(N2CC=CC34O[C@@H]5/C=C\CCC(C)OC(=O)C5[C@H]3C(=O)N(CCCCCCO)[C@@H]4C2=O)cc1` (stereo not given in full), the composite z-score in [1] is -0.449; in [6], -0.629; in assay [7], -0.359; with Torsin-1A (Homo sapiens) [8], 0.84; with Torsin-1A (Homo sapiens) [9], 0.0844; in assay [10], -0.166. Moreover, the z-score is -0.406 (inactive) in [2], 0.398 (inactive) in [3], 0.886 (inactive) in assay [4] and 0.57 (inactive) in [5].

For `C[N+](C)(C)CCCCNC(=O)[C@H]1C[C@H]2C(=O)N3CCC[C@H]3C(=O)N2[C@H]1c1ccc(O)cc1`, the composite z-score in [1] was 0.554; in assay [6], 0.319; in [7], -0.164; with Torsin-1A (Homo sapiens) [8] it was 1.84; with Torsin-1A (Homo sapiens) [9] it was 1.66; in assay [10], 1.86. Further, the z-score is -0.102 (inactive) in assay [2], 0.014 (inactive) in [3], -0.821 (inactive) in assay [4] and -0.512 (inactive) in assay [5].

On to `COC(=O)c1nc2oc1CC[C@@H](CO)NC(=O)N(C)Cc1cn(nn1)C[C@H](Cc1ccccc1)NC2=O`, for which the composite z-score in assay [1] was -0.0811; in assay [6], -0.357; in [7], -0.016; with Torsin-1A (Homo sapiens) [8] it was -0.685; with Torsin-1A (Homo sapiens) [9] it was -1.25; in [10], 0.337. For the same compound, the z-score in [2] is -0.0962 (inactive); in [3], 0.0307 (inactive); in [4], 4.65 (inactive); in [5], 0.338 (inactive).

With `COc1ccc(C(=O)Nc2cccc(CN3C(=O)[C@@]4(O[C@@H](CC(=O)N5Cc6ccccc6C[C@H]5CO)[C@H]([Si](C)(C)c5ccc(OC)cc5)[C@H]4C)c4ccccc43)c2)cc1`, the composite z-score is 0.209 in [1]; 0.395 in assay [6]; -0.0095 in [7]; 0.726 with Torsin-1A (Homo sapiens) [8]; 0.488 in the assay with Torsin-1A (Homo sapiens) [9]; 2.06 in assay [10]. Also, the z-score in assay [2] was -5.04 (inactive); in [3], -0.473 (inactive); in assay [4], 4.45 (inactive); in assay [5] it was -0.534 (inactive).

Take `CCOC1=C2C(c3ccc(C)cc3)N(S(=O)(=O)c3ccc(C)cc3)CC2n2c(=O)n(-c3ccccc3)c(=O)n2C1` (stereo not given): the composite z-score worked out at 0.323 in [1]; 1.09 in [6]; 0.0135 in [7]; 0.301 in the assay with Torsin-1A (Homo sapiens) [8]; 0.254 with Torsin-1A (Homo sapiens) [9]; 0.254 in assay [10]. Also, the z-score in assay [2] was -0.576 (inactive); in assay [3] it was 1.11 (inactive); in assay [4], 0.0331 (inactive); in [5] it was 0.0749 (inactive).

In the case of `O=C1OCC=C[C@H]2OC34C=CCN(Cc5ccccc5)C(=O)[C@H]3N(CCCO)C(=O)[C@@H]4[C@@H]12` (stereo not given in full), the composite z-score in assay [1] was -0.312; in assay [6], -0.707; in [7] it was 0.222; in the assay with Torsin-1A (Homo sapiens) [8] it was -0.667; with Torsin-1A (Homo sapiens) [9] it was -0.239; in assay [10], 1.44. Moreover, the z-score in [2] is -2.33 (inactive); in [3], -1.04 (inactive); in assay [4] it was -0.899 (inactive); in [5], -0.59 (inactive).

Regarding `CC(C)(C)OC(=O)CC[C@@]1(C(N)=O)N=C(c2ccc(OCCCO)cc2)O[C@@H]1c1ccccc1N=[N+]=[N-]`, the composite z-score was 0.672 in assay [1]; 1.12 in [6]; -0.0695 in [7]; 2.08 with Torsin-1A (Homo sapiens) [8]; 1.31 with Torsin-1A (Homo sapiens) [9]; -0.179 in assay [10]. In addition, the z-score was -0.858 (inactive) in [2], 0.61 (inactive) in [3], 0.204 (inactive) in assay [4] and -0.208 (inactive) in assay [5].

As to `C=CCC(OC(C)=O)[C@@H]1[C@@H](N(Cc2ccc(-c3cccc(C(F)(F)F)c3)o2)C(=O)Cc2ccc(OC)cc2)c2cc(OCCCO)ccc2N1C(=O)Cc1ccc(OC)cc1` (stereo not given in full), the composite z-score was -0.294 in assay [1]; -1.01 in assay [6]; -0.154 in [7]; -2.51 with Torsin-1A (Homo sapiens) [8]; -1.2 with Torsin-1A (Homo sapiens) [9]; 0.514 in [10]. Moreover, the z-score in assay [2] was -3.06 (inactive); in assay [3], -1.7 (inactive); in assay [4], 0.484 (inactive); in assay [5] it was 0.609 (inactive).

Turning to `CCN(CC)c1ccc(N2CC=CC34O[C@@H]5C=CCOC(=O)[C@@H]5[C@H]3C(=O)N(CCCCCO)[C@@H]4C2=O)cc1` (stereo not given in full), the composite z-score in [1] is -0.253; in [6] it was -0.93; in [7], -0.186; in the assay with Torsin-1A (Homo sapiens) [8] it was 1.03; with Torsin-1A (Homo sapiens) [9], 1.06; in [10] it was 0.146. The z-score in assay [2] is -0.286 (inactive); in assay [3] it was 0.555 (inactive); in [4] it was 1.57 (inactive); in [5] it was -0.0409 (inactive).

Consider `C=CCOC(=O)[C@H]1[C@@H]2C(=O)O[C@@H](c3ccccc3)[C@@H](c3ccccc3)N2[C@@H](c2ccc(OCCOC(=O)[C@@H]3C[C@@H]4C(=O)NCC(=O)N4[C@@H]3c3ccc(O)cc3)cc2)[C@]12C(=O)Nc1ccc(I)cc12`, for which the composite z-score in assay [1] was 1.07; in assay [6], 0.205; in assay [7], -0.125; with Torsin-1A (Homo sapiens) [8], 1.02; with Torsin-1A (Homo sapiens) [9] it was 1.18; in assay [10], 2.04. Also, the z-score was 0.586 (inactive) in [2], 0.183 (inactive) in assay [3], 0.0003 (inactive) in assay [4] and -0.53 (inactive) in assay [5].

Take `NC(=O)NCC#Cc1ccc2c(c1)[C@]1(C(=O)N2)[C@H](c2ccccc2OCCO)N2[C@H](c3ccccc3)[C@H](c3ccccc3)OC(=O)[C@H]2[C@@H]1C(=O)N1CCCCCCC1`: the composite z-score is 0.723 in assay [1]; 2.48 in assay [6]; 1.88 in assay [7]; 2.04 in the assay with Torsin-1A (Homo sapiens) [8]; 1.28 in the assay with Torsin-1A (Homo sapiens) [9]; 1.05 in assay [10]. Further, the z-score was -1.57 (inactive) in assay [2], 0.433 (inactive) in [3], 0.802 (inactive) in assay [4] and 0.109 (inactive) in assay [5].

Regarding `COC(=O)[C@@]1(Cc2ccc(F)cc2)[C@H]2c3cc(C(=O)N(C)C)n(CCc4c[nH]c5ccc(OC)cc45)c3C[C@H]2CN1C(=O)c1ccccc1`, the composite z-score is 0.325 in [1]; 1.18 in assay [6]; 0.351 in [7]; 1.03 with Torsin-1A (Homo sapiens) [8]; 1.31 with Torsin-1A (Homo sapiens) [9]; -1.11 in assay [10]. The z-score in assay [2] is -3.84 (inactive); in assay [3], 1.41 (inactive); in [4], 1.54 (inactive); in [5] it was 0.883 (inactive).

In the case of `O=C1C2C=CC(C(O)c3ccc(Br)cc3)N(n3cnnc3)C2C(=O)N1Cc1ccccc1` (stereo not given), the composite z-score in [1] is 0.175; in [6], 1.27; in [7], -0.0375; with Torsin-1A (Homo sapiens) [8], 0.489; with Torsin-1A (Homo sapiens) [9], 1.05; in assay [10], 0.232. Besides, the z-score is 0.245 (inactive) in assay [2], 0.913 (inactive) in assay [3], 0.127 (inactive) in [4] and 1.03 (inactive) in assay [5].
